Experimental data: PubChem BioAssay (NCI)
Compounds without any hit were thinned out: in the full panel of roughly 83,000, 20% have a hit.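 48-hour exposure, single concentration, 96-well plates; percent growth endpoint where 0 means no net growth. Active: below 10.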 Activity calls are given as the source filed them.

What follows are compounds tested on HL-60(TB) leukemia (assay: NCI-60 one-dose screen, 48 h (100 = growth as untreated, 0 = no growth, -100 = all killed)). Details: 10 µM unless noted.

Row | Compound | growth
1 | [2H]C([2H])([2H])Oc1c(F)cccc1/C=C/C(=O)/C=C(O)/C=C/c1cccc(F)c1OC([2H])([2H])[2H] | 88.5% (inactive)
2 | O=C(Nc1ccc(CN2CCOCC2)cc1)c1[nH]ncc1Nc1ncnc2sccc12 | -22% (active)
3 | COc1ccc2cc(-c3cnc4nonc4n3)ccc2c1 | -12% (active)
4 | Oc1ccccc1-c1nnc(CNc2ccc(Cl)cc2)o1 | 4.56% (active)
5 | O=C(/C=C/c1cccc(O)c1)c1cccc(-n2cc(-c3ccc(Cl)cc3)[nH]c2=O)c1 | -6.19% (active)
6 | COc1ccc(N2CCN(C(=O)c3sc4nc(C)c(Br)c(C)c4c3N)CC2)cc1 | 95.7% (inactive)
7 | Cc1nccc2c3ccc(OCc4cn(-c5ccccc5)nn4)cc3n(CCCc3ccccc3)c12 | 30.1% (inactive)
8 | COc1cc(/C=C/c2cc(/C=C/c3ccc(O)c(OC)c3)n(C(=O)Nc3ccc(C)cc3)n2)ccc1O | -28.2% (active)
9 | CC(=C(c1ccc(OCCN2CCCCC2)cc1)c1ccc(OCCN2CCCCC2)cc1)c1ccc(Cl)cc1 | -62% (active)
10 | C=C(C)[C@@H]1CC[C@]2(CO)CC[C@]3(C)[C@H](CC[C@@H]4[C@@](C)(CCCN)[C@H](C(=C)C)CC[C@]43C)[C@@H]12 | -54.7% (active)
11 | CNC(=O)c1ccccc1Sc1ccc2c(/C=C/c3ccccn3)n[nH]c2c1 | 12.6% (inactive)
12 | COc1ccc2[nH]c(C(=O)OCc3ccc4cccc(O)c4n3)cc2c1 | -36.8% (active)
13 | COC(=O)C1C(O)C(C)C(O)C(C)C=C(C)C2=C3C(=C(C)C(=O)c4c(O)c(c(C)c(OC(C)=O)c43)NC(=O)C(C)=C/C=C\C(C)C(O)C(C)C1O)OCO2 (stereo not given) | 141% (inactive)
14 | CCCCCCCC(=O)SCC/C=C/[C@@H]1CC(=O)NCc2cc(ccn2)C2=N[C@@](C)(CS2)C(=O)N[C@@H](C(C)C)C(=O)O1 | 22.6% (inactive)
15 | COC(=O)c1ccc2c(c1)c1c(C)c3ccncc3c(C)c1n2C | 32.5% (inactive)
16 | O=c1[nH]c(-c2ccccn2)nc2sc3c(c12)CCCCCC3 | 10.9% (inactive)
17 | O=C(Nc1cccc([N+](=O)[O-])c1)NN1CCCCCC1 | 112% (inactive)
18 | CCCCCCCCCCCCCCCCCc1nccn1CCO | 64.4% (inactive)
19 | COc1ccc(-c2cc(-c3ccc(Cl)cc3)nc(NCCCCNc3ccnc4cc(Cl)ccc34)n2)cc1 | 16.7% (inactive)
20 | CC(=O)OC[C@]12CC[C@@H]([C@@H](C)C(N)=O)[C@@H]1[C@H]1CC[C@@H]3[C@@]4(C)CC[C@H](OC(C)=O)C(C)(C)[C@@H]4CC[C@@]3(C)[C@]1(C)CC2 | -23.1% [100 µM] (active)

Row | Compound | growth
21 | C=C(COC(C)=O)[C@H]1CC/C(C)=C/CC/C(C)=C/CC[C@@]2(C)O[C@H]2C1 | 103% (inactive)
22 | O=S(=O)(/N=c1/n(-c2ccccc2)nc2n1CCN2C1=NCCN1)c1ccc(-c2ccccc2)cc1 | 136% (inactive)
23 | COc1cccc(N=CNc2cccc(OC)c2)c1 | 96.7% (inactive)
24 | CNC(=O)c1c(C)oc2cc(Oc3ncnc4cc(OC)c(OC)cc34)ccc12 | 117% (inactive)
25 | Cn1c(=O)cc2c3c(c(NCCCO)ccc31)C(=O)c1ccccc1-2 | 50.8% (inactive)
26 | CN1CCN(C(=O)c2cc(-c3ccc4ncnc(N5CCc6cc(F)c(Cl)cc65)c4c3)cnc2N)CC1 | -32.5% (active)
27 | COc1ccc(S(=O)(=O)NC2c3ccccc3CC2O)cc1OC (stereo not given) | 103% (inactive)
28 | C#Cc1cccc(Nc2ncnc3ccc(-c4cnc(Cl)c(NS(C)(=O)=O)c4)cc23)c1 | -5.77% (active)
29 | Oc1c(I)cc(I)cc1CNCCN(Cc1ccccn1)Cc1ccccn1 | -31.5% (active)
30 | C=C(C)[C@@H]1CC[C@]2(/C=N/Nc3ccncc3)CC[C@]3(C)[C@H](CC[C@@H]4[C@@]5(C)CCCNC(C)(C)[C@@H]5CC[C@]43C)[C@@H]12 | 58.5% (inactive)
31 | O=C(c1ccccc1)C(Br)C(Br)c1cccc([N+](=O)[O-])c1 (stereo not given) | -2.38% (active)
32 | COc1ccc(Cn2cc3c(c2)-c2oncc2CC3)cc1OC | 2.83% (active)
33 | CCC(C)(C)C1CCC(O)CC1 (stereo not given) | 83.8% (inactive)
34 | CN(C)C(=O)Oc1cccc([N+](C)(C)C)c1 | 91% (inactive)
35 | O=C1Nc2ccccc2/C1=C\c1c[nH]c2ccc(Br)cc12 | 73.1% (inactive)
36 | C=C(C)[C@@H]1CC[C@]2(C(=O)NNC(=O)c3cccnc3)CC[C@]3(C)[C@H](CC[C@@H]4[C@@]5(C)CCCNC(C)(C)[C@@H]5CC[C@]43C)[C@@H]12 | 66.9% (inactive)
37 | CCN1C(=O)c2ccc3c4c(ccc(c24)C1=O)C(=O)N(CCCNCc1ccccc1OC)C3=O | -52.6% (active)
38 | CC/C=C\C/C=C\C[C@H](O)C/C=C1/C(=O)C=C[C@@H]1C/C=C\CCCC(=O)O | 32.6% (inactive)
39 | CC(=O)C(C(C)=O)c1nc2sc3cc(Cl)ccc3n2c(=N)c1C#N | 112% (inactive)
40 | COc1cc(/C=C/c2cc(/C=C/c3ccc(O)c(OC)c3)n(C(=O)Nc3ccc(F)cc3)n2)ccc1O | -21.4% (active)
